Values joined by “and” are separate entries in the source; they are usually repeats but may differ in a detail not shown here. Equal entries are not always repeated. The panel holds about 83,000 compounds, 20% with a hit somewhere; the sample as a whole holds those more often.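 Testing used 96-well plates and a 48-hour single-concentration exposure. Example: -40 means 40% of the starting cells died.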 Active and inactive are the calls of the source. Rule for the calls: active = growth percent below 10; inactive = the rest.
How the values were obtained:
Assay in all cases: NCI-60 one-dose screen, 48 h (100 = growth as untreated, 0 = no growth, -100 = all killed)
SR leukemia = details: 10 µM unless noted
RPMI-8226 leukemia = system: RPMI-8226 leukemia
OVCAR-8 ovarian = system: OVCAR-8 ovarian
OVCAR-5 ovarian = system: OVCAR-5 ovarian
OVCAR-4 ovarian = system: OVCAR-4 ovarian
SK-OV-3 ovarian = system: SK-OV-3 ovarian
IGROV1 ovarian = system: IGROV1 ovarian
OVCAR-3 ovarian = details: 10 µM unless noted
HS 578T breast = system: HS 578T breast
NCI/ADR-RES ovarian = system: NCI/ADR-RES ovarian

Measured: growth

CCOC(=O)/C(=C\c1ccc(-c2ccccc2)cc1)C(C)=O
inactive: SR leukemia 95.9% | RPMI-8226 leukemia; 10 µM unless noted 105% | OVCAR-8 ovarian; 10 µM unless noted 113% | OVCAR-5 ovarian; 10 µM unless noted 96.7% | OVCAR-4 ovarian; 10 µM unless noted 105% | SK-OV-3 ovarian; 10 µM unless noted 116% | IGROV1 ovarian; 10 µM unless noted 101% | OVCAR-3 ovarian 98.2% | HS 578T breast; 10 µM unless noted 103%

O=C(Nc1cccc(Br)c1)Oc1cccc2cccnc12
inactive: SR leukemia 10.5% [100 µM] | RPMI-8226 leukemia; 10 µM 99.2% | OVCAR-8 ovarian; 10 µM 102% | OVCAR-8 ovarian; 100 µM 11% | OVCAR-5 ovarian; 10 µM 108% | OVCAR-4 ovarian; 10 µM 80.7% | SK-OV-3 ovarian; 10 µM 110% | SK-OV-3 ovarian; 100 µM 102% | IGROV1 ovarian; 10 µM 106% | HS 578T breast; 10 µM 110% | HS 578T breast; 100 µM 79.3% | NCI/ADR-RES ovarian; 10 µM 103%
active: RPMI-8226 leukemia; 100 µM 1.75% | OVCAR-5 ovarian; 100 µM 9.37% | OVCAR-4 ovarian; 100 µM -4.65% | IGROV1 ovarian; 100 µM 6.09% | NCI/ADR-RES ovarian; 100 µM 4.89%

CCCCCCCCCCCCCCCCOP(=O)([O-])OCC[N+](C)(C)C
inactive: SR leukemia 15% | OVCAR-8 ovarian; 10 µM unless noted 59.6% | OVCAR-5 ovarian; 10 µM unless noted 53.2% | OVCAR-4 ovarian; 10 µM unless noted 78.3% | SK-OV-3 ovarian; 10 µM unless noted 37.9% | IGROV1 ovarian; 10 µM unless noted 21.3% | OVCAR-3 ovarian 33.4% | HS 578T breast; 10 µM unless noted 33.7%
active: RPMI-8226 leukemia; 10 µM unless noted 7.31%

Nc1nc(N)c2nc(CNc3ccc(C(=O)NC(CCC(=O)O)C(=O)O)cc3)cnc2n1 (stereo not given)
inactive: SR leukemia 15.1% and 40.2% | RPMI-8226 leukemia; 10 µM unless noted 60.7% and 55% | OVCAR-8 ovarian; 10 µM unless noted 31.7% and 34.9% | OVCAR-5 ovarian; 10 µM unless noted 31.9% | OVCAR-4 ovarian; 10 µM unless noted 58.8% and 49.1% | SK-OV-3 ovarian; 10 µM unless noted 53.9% and 44.2% | IGROV1 ovarian; 10 µM unless noted 36.9% and 34.9% | OVCAR-3 ovarian 37.6% and 39.8% | HS 578T breast; 10 µM unless noted 90.5%

Cc1cc2nc(CS)[nH]c2cc1C
inactive: SR leukemia 45.9% | RPMI-8226 leukemia; 10 µM unless noted 28.7% | OVCAR-8 ovarian; 10 µM unless noted 96.5% | OVCAR-5 ovarian; 10 µM unless noted 96.8% | OVCAR-4 ovarian; 10 µM unless noted 85.5% | SK-OV-3 ovarian; 10 µM unless noted 87.1% | IGROV1 ovarian; 10 µM unless noted 74.5% | OVCAR-3 ovarian 82.6% | HS 578T breast; 10 µM unless noted 103% | NCI/ADR-RES ovarian; 10 µM unless noted 95.7%

N#CSCc1ccc(Cl)c(CSC#N)c1
active: SR leukemia 8.52%
inactive: RPMI-8226 leukemia; 10 µM unless noted 23.9% | OVCAR-8 ovarian; 10 µM unless noted 61.9% | OVCAR-5 ovarian; 10 µM unless noted 68.7% | OVCAR-4 ovarian; 10 µM unless noted 48.7% | SK-OV-3 ovarian; 10 µM unless noted 90.1% | IGROV1 ovarian; 10 µM unless noted 59.4% | OVCAR-3 ovarian 46.3% | HS 578T breast; 10 µM unless noted 49% | NCI/ADR-RES ovarian; 10 µM unless noted 45.5%

O=C(/C=C\c1cc(Br)ccc1O)/C=C/c1cc(Br)ccc1O
active: SR leukemia 1.17% | RPMI-8226 leukemia; 10 µM unless noted 0.234% | OVCAR-8 ovarian; 10 µM unless noted 3.86% | OVCAR-5 ovarian; 10 µM unless noted -22.2% | IGROV1 ovarian; 10 µM unless noted -16.9% | OVCAR-3 ovarian -81.5% | NCI/ADR-RES ovarian; 10 µM unless noted 7.59%
inactive: OVCAR-4 ovarian; 10 µM unless noted 15.2% | SK-OV-3 ovarian; 10 µM unless noted 18.9% | HS 578T breast; 10 µM unless noted 37.8%

N#Cc1ccc([N+](=O)[O-])o1
inactive: SR leukemia 104% | RPMI-8226 leukemia; 10 µM unless noted 107% | OVCAR-8 ovarian; 10 µM unless noted 89.9% | OVCAR-5 ovarian; 10 µM unless noted 107% | OVCAR-4 ovarian; 10 µM unless noted 107% | SK-OV-3 ovarian; 10 µM unless noted 96.4% | IGROV1 ovarian; 10 µM unless noted 109% | OVCAR-3 ovarian 118% | HS 578T breast; 10 µM unless noted 100% | NCI/ADR-RES ovarian; 10 µM unless noted 114%

COc1cc(/C=C/C(C)=O)ccc1O
inactive: SR leukemia 93.2% and 89.3% | RPMI-8226 leukemia; 10 µM unless noted 116% | OVCAR-8 ovarian; 10 µM unless noted 104% and 105% | OVCAR-5 ovarian; 10 µM unless noted 92.3% and 102% | OVCAR-4 ovarian; 10 µM unless noted 108% and 103% | SK-OV-3 ovarian; 10 µM unless noted 94% and 112% | IGROV1 ovarian; 10 µM unless noted 101% and 119% | OVCAR-3 ovarian 100% and 106% | HS 578T breast; 10 µM unless noted 113%

CCC(c1cccc(O)c1)C(CC)c1cccc(O)c1 (stereo not given)
inactive: SR leukemia 16.5% | RPMI-8226 leukemia; 10 µM unless noted 31.6% | OVCAR-8 ovarian; 10 µM unless noted 85.6% | OVCAR-5 ovarian; 10 µM unless noted 96.3% | OVCAR-4 ovarian; 10 µM unless noted 67.6% | SK-OV-3 ovarian; 10 µM unless noted 76.5% | IGROV1 ovarian; 10 µM unless noted 72.4% | OVCAR-3 ovarian 77.3% | HS 578T breast; 10 µM unless noted 54.2%

CCOC(=O)c1c(C)[nH]c(CO)c1C
inactive: SR leukemia 101% | RPMI-8226 leukemia; 10 µM unless noted 97.8% | OVCAR-8 ovarian; 10 µM unless noted 101% | OVCAR-5 ovarian; 10 µM unless noted 104% | OVCAR-4 ovarian; 10 µM unless noted 105% | SK-OV-3 ovarian; 10 µM unless noted 102% | IGROV1 ovarian; 10 µM unless noted 98% | OVCAR-3 ovarian 103% | HS 578T breast; 10 µM unless noted 109%

CCCCCCCCCCCCCCCCCCOP(=O)([O-])OC1CC[N+](C)(C)CC1
active: SR leukemia 3.18% and -3.35% | RPMI-8226 leukemia; 10 µM unless noted 6.44% and -36.6% | OVCAR-5 ovarian; 10 µM unless noted -24.1% and -61.2% | IGROV1 ovarian; 10 µM unless noted -61.7%
inactive: OVCAR-8 ovarian; 10 µM unless noted 49.6% | OVCAR-4 ovarian; 10 µM unless noted 65.2% | SK-OV-3 ovarian; 10 µM unless noted 35.9% and 48.2% | OVCAR-3 ovarian 65.9% and 14% | HS 578T breast; 10 µM unless noted 11.8%
